Laboratory results taken from the supplement of paper PMC11732987, “Enantioselective OTUD7B fragment discovery through chemoproteomics screening and high-throughput optimisation” (Communications Chemistry, 2025).

How the values were obtained:
Assay in all cases: log2 ratio of Biotin-Ahx-Ub-VS probe labelling (fragment/DMSO); higher = less target engagement (more negative = stronger competition), active = hit call of the paper (q ≤ 0.05, log2 ratio ≤ -1)
Conditions in all cases: compound concentration: 200 uM; treatment time: 3 h
[1] = biological target: T1, OTUD6B (UniProt Q8N6M0)
T1 sequence (whole entry): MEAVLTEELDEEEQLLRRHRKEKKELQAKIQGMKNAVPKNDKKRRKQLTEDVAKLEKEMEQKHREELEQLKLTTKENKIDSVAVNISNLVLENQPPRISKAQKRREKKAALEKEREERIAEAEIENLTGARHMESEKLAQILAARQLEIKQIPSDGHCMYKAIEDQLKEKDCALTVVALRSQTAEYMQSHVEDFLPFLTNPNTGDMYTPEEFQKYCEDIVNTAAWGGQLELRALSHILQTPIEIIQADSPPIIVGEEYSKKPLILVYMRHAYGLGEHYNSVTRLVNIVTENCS
Procedure, shortened: (§1)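 Global-median-normalised Spectronaut label-free quantities were compared by unpaired t-test, and values are average log2 ratios of fragment over vehicle. Only proteins with ≥2 unique peptides were used. HEK293T lysate (495 µg per sample) was treated in triplicate with fragment at 200 µM or vehicle for 3 h and then with Biotin-Ahx-Ub-VS at 0.5 µM final for 1 h. Labelled DUBs were then NeutrAvidin-enriched, digested with LysC and trypsin, and run by diaPASEF LC-MS/MS.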

[2] = biological target: T2, OTUD7B (UniProt Q6GQQ9)
T2 sequence (whole entry): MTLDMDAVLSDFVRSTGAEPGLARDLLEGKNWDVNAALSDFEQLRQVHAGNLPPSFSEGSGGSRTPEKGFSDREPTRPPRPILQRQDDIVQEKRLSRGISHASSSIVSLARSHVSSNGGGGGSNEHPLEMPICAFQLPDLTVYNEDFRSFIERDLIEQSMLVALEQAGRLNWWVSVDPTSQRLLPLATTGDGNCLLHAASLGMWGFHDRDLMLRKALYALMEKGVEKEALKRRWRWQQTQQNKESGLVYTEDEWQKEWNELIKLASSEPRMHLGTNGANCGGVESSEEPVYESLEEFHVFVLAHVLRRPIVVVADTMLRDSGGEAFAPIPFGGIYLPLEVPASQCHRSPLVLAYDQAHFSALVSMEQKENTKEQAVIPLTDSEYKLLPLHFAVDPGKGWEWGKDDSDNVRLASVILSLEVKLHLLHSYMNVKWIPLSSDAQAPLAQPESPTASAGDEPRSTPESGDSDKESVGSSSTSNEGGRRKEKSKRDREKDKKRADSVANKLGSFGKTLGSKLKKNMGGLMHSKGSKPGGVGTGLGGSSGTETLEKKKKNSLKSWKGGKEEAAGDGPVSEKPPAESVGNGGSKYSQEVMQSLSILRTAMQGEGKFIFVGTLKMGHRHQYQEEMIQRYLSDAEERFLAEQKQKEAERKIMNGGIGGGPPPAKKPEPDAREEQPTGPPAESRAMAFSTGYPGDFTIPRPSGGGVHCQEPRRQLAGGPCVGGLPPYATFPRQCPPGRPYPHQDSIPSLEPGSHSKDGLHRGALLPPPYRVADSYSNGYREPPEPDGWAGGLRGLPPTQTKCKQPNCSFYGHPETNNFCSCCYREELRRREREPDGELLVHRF
Procedure, shortened: as §1

[3] = biological target: PRPF8 (UniProt Q6P2Q9)
Procedure, shortened: as §1

[4] = biological target: T3, PSMD7 (UniProt P51665)
T3 sequence (whole entry): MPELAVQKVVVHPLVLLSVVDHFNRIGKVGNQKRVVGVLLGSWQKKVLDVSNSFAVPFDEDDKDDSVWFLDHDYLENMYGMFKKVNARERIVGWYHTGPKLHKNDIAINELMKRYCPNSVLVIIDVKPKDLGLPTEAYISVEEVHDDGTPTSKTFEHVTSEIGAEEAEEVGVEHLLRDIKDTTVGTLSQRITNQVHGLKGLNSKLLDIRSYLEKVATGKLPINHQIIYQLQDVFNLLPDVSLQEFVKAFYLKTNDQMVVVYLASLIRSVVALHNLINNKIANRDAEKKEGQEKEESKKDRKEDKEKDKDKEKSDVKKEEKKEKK
Procedure, shortened: as §1

[5] = biological target: UCHL1 (UniProt P09936)
Procedure, shortened: as §1

[6] = biological target: T4, UCHL3 (UniProt P15374)
T4 sequence (whole entry): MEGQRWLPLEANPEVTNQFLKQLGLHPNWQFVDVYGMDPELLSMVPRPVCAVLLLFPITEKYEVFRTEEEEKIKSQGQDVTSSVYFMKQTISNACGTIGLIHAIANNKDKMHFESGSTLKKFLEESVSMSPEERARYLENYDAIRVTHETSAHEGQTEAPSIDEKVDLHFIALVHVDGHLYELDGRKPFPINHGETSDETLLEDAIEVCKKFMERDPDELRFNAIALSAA
Procedure, shortened: as §1

[7] = biological target: T5, UCHL5 (UniProt Q9Y5K5)
T5 sequence (whole entry): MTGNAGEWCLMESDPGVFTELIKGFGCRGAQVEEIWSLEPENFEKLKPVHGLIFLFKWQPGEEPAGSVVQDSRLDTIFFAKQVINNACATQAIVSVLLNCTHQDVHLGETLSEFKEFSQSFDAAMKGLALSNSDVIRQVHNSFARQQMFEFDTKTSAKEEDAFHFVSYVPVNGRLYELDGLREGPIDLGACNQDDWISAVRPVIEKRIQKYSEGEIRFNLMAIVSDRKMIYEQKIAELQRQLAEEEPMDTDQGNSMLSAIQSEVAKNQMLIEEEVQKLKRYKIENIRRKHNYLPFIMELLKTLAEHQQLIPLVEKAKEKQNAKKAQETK
Procedure, shortened: as §1

[8] = biological target: USP10 (UniProt Q14694)
Procedure, shortened: as §1

[9] = biological target: T6, USP15 (UniProt Q9Y4E8)
T6 sequence (whole entry): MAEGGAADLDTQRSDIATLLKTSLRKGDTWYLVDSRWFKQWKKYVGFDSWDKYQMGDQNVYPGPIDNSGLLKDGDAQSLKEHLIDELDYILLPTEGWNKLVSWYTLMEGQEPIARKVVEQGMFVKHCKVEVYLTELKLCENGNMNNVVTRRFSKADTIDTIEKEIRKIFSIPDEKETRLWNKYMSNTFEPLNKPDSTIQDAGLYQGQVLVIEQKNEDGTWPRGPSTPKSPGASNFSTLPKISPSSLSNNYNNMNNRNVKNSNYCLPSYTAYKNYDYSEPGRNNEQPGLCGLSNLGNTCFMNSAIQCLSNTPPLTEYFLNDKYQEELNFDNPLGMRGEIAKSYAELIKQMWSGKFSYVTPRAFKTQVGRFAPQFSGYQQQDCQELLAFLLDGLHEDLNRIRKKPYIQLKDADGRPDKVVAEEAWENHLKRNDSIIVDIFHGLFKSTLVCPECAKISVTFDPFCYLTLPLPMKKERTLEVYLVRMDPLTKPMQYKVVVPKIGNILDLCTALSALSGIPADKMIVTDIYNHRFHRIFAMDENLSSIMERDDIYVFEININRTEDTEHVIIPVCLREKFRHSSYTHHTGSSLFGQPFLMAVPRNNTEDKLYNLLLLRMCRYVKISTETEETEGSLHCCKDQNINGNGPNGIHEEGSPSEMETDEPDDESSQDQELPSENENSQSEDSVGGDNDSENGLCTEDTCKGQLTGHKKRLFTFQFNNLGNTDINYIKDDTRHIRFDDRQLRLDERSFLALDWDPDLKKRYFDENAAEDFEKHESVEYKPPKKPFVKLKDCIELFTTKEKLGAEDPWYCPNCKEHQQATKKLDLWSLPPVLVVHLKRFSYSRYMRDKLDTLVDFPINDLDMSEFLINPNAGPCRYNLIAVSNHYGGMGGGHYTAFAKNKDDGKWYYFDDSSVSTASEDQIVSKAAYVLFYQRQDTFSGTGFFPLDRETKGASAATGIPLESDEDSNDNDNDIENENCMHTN
Procedure, shortened: as §1

Measured: log2 ratio of Biotin-Ahx-Ub-VS probe labelling

Sequence of USP10 (Q14694 whole entry): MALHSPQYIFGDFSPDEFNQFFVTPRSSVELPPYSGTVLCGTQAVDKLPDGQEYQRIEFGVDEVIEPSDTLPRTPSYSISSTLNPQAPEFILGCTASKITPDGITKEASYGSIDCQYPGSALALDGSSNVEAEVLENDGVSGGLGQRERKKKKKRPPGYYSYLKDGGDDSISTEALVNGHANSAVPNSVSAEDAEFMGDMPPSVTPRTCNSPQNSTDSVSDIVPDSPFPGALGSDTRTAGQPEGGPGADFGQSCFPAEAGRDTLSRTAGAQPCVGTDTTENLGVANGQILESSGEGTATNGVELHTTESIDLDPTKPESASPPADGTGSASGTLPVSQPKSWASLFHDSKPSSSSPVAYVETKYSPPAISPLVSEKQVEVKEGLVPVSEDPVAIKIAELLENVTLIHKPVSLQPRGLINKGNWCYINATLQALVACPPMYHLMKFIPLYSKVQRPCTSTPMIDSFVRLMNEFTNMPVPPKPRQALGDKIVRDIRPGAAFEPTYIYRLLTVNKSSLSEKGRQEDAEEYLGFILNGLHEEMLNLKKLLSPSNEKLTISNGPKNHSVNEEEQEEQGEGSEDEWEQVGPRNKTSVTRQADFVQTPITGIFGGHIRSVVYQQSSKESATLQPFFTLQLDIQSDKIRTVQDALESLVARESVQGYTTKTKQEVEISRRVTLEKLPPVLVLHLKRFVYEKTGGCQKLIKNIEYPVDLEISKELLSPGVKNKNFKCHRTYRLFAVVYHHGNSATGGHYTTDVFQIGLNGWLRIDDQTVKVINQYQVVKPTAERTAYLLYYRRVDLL
Sequence of UCHL1 (P09936 whole entry, looked up): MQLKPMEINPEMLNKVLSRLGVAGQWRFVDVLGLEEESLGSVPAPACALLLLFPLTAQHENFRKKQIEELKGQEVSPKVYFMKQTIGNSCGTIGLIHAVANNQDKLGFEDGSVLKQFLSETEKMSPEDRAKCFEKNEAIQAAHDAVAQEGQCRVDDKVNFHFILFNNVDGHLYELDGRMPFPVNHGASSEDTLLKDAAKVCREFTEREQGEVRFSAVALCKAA

Cc1ncsc1CCNC(=O)CCl
inactive: [1] 0.143 | [2] -0.157 | [3] 0.116 | [4] 0.433 | [6] 0.292 | [7] -0.131 | [8] 0.0995 | [9] 0.22
active: [5] -1.31
